This is an account of results in PubChem BioAssay (NCATS).

Inconclusive results are not listed. Values without a mark were called inactive. Active and inactive are the calls of the source. Unless noted, calls come from the whole dose curve; as a rule, active = well fitted curve in the direction sought with a large enough effect; inconclusive = small, poorly fitted or top-dose-only effect, or another doubt; inactive = no such curve, though single readings can be large; an effect the other way counts as inactive or inconclusive.

Test [1] addresses Calcium and integrin-binding protein 1 (Homo sapiens) (UniProt Q99828). Put plainly: Primary qHTS for Identification of Calcium Integrin Binding Protein 1 (CIB1) Competitor (AID 1508620).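 Note: GST tagged CIB1 binding a fluorescein labelled alphaIIb integrin peptide tracer; top concentration of the series differs between compounds.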 In short, it runs like this:
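CIB1-GST (1 uM final) and compound incubated 15 min at room temperature before adding FITC-alphaIIb peptide tracer (100 nM final). Competition for binding read by fluorescence polarization (ex 480, em 540) after another 15 min at room temperature.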
For orientation: In qHTS, concentration-response curves come from the screen itself.

The target in test [2] is Cytochrome P450 2D6 (Homo sapiens) (UniProt P10635). Put plainly: Cytochrome P450 family 2 subfamily D member 6 (CYP2D6) small molecule antagonists: luciferase biochemical (cell-free) qHTS assay (AID 1645840; active = well fitted curve in the direction sought with a large enough effect in the repeat runs; an effect the other way counts as inactive or inconclusive; note: nearly all actives have a fitted effect of over 55% in size; note: potency is the fitted concentration of half-maximal effect; for activity change, negative = inhibition: series mostly up to about 57 µM). In short, it runs like this: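 P450-Glo luminescent screen: recombinant CYP2D6 enzyme–proluciferin substrate mix preincubated with compound 10 min at room temperature, then NADPH regeneration added for 1 h at room temperature. Detection reagent added for 20 min; luciferin light read as relative luminescence units.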

For test [3], the target named is Cytochrome P450 2C9 (Homo sapiens) (UniProt P11712). In words: Cytochrome P450 family 2 subfamily C member 9 (CYP2C9) small molecule antagonists: luciferase biochemical (cell-free) qHTS assay (AID 1645842; active = well fitted curve in the direction sought with a large enough effect in the repeat runs; an effect the other way counts as inactive or inconclusive; note: nearly all actives have a fitted effect of over 55% in size; note: potency is the fitted concentration of half-maximal effect; for activity change, negative = inhibition: series mostly up to about 57 µM). In a few lines:
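Luminescence, after 20 min with luciferin detection reagent, reflected CYP2C9 turnover during a 1 h NADPH-driven reaction at 37C. Enzyme-substrate mix contained 0.4% bovine serum albumin and was preincubated with compound 10 min at room temperature.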

A short description of test [4]: Primary qHTS for inhibitors of nuclear receptor binding SET domain protein 2 (NSD2) in an isogenic RCH-ACV NSD2 p.E1099K mutant (9B) (AID 1645876). Note: nearly all actives have a fitted effect of over 70% in size. Note: potency is the fitted concentration of half-maximal effect.
A short description of test [5]: Primary qHTS for inhibitors of nuclear receptor binding SET domain protein 2 (NSD2) in an RCH-ACV wild type WT cells (2C) (AID 1645877). Note: nearly all actives have a fitted effect of over 70% in size. Note: potency is the fitted concentration of half-maximal effect.
% is set by controls: 0 for no effect and ±100 for the full control effect.

Chain of Cytochrome P450 2D6 (Homo sapiens) (P10635 whole entry, looked up): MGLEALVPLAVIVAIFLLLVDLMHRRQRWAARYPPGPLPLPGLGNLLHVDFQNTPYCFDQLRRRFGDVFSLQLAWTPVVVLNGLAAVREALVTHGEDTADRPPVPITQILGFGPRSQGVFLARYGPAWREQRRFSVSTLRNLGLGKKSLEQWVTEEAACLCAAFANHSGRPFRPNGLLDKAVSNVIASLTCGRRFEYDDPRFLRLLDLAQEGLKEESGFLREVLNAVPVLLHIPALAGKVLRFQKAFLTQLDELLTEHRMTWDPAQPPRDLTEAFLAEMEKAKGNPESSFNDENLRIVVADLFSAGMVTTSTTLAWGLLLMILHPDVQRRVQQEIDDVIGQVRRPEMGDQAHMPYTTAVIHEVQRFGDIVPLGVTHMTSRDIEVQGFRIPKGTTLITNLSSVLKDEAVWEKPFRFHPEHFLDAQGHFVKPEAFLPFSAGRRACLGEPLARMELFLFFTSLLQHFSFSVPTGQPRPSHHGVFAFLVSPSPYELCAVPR
Chain of Calcium and integrin-binding protein 1 (Homo sapiens) (Q99828 whole entry, looked up): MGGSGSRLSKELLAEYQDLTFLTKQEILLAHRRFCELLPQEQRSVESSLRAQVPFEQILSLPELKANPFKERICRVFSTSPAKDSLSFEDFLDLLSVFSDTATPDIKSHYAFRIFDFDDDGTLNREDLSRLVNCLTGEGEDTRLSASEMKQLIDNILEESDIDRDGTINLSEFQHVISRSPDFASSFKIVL
Chain of Cytochrome P450 2C9 (Homo sapiens) (P11712 whole entry, looked up): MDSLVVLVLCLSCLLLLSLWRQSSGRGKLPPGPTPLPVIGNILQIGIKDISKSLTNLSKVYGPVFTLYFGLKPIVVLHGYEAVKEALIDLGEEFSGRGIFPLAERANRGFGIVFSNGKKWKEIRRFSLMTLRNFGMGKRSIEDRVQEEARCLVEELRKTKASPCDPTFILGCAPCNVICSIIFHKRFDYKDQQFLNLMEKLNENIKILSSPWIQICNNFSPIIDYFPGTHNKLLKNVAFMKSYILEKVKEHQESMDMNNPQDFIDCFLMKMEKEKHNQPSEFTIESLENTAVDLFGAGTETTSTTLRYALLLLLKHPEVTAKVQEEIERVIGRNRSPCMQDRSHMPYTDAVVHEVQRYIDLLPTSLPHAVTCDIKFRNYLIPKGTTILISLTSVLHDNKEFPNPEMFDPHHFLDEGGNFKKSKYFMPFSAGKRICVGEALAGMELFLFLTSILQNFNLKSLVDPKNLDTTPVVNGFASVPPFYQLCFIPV

With `CCOC(=O)C1=C(N)Oc2ccc(Cl)cc2C1C(C#N)C(=O)OCC` (stereo not given), the Potency entry in test [1], in test [4] and in test [5] was “inactive” throughout. Moreover, the Potency in test [2] is 16.9 µM (active); in test [3], 10.7 µM (active).

As for `CC(=O)N[C@H](Cc1c[nH]c2ccccc12)C(=O)OCc1cc(C(F)(F)F)cc(C(F)(F)F)c1`, the Potency entry in test [1], in test [4] and in test [5] was “inactive” in each case. Besides, the Potency was 19 µM (active) in test [2] and 1.9 µM (active) in test [3].

On to `Cc1cc(Cn2cnc3c2CC(C(=O)O)N(C(=O)C(c2ccccc2)c2ccccc2)C3)ccc1N(C)C` (stereo not given), for which the Potency entry in test [1], in test [2], in test [3], in test [4] and in test [5] was “inactive” throughout.

As for `COc1ccc(C(=O)NCc2cc(C(C)C)no2)cc1OC1CCN(C)CC1`, the Potency result in test [1], in test [2], in test [3], in test [4] and in test [5] was “inactive” in each case.

`CCC(C)(C)C1CCc2c(sc(NC(=O)c3ccc(Br)cc3)c2C#N)C1` (stereo not given): the Potency entry in test [1], in test [2], in test [3], in test [4] and in test [5] was “inactive” in each case.

Take `Cc1onc(-c2ccccc2Cl)c1C(=O)N(C)c1ccc(Cl)cc1`: the Potency result in test [1], in test [2], in test [4] and in test [5] was “inactive” in each case. Besides, the Potency in test [3] was 13.5 µM (active).

For the compound `CCCN1CCC[C@@H](c2cccc(S(C)(=O)=O)c2)C1`, the Potency result in test [1], in test [3], in test [4] and in test [5] was “inactive” in each case. For the same compound, the Potency in test [2] is 15.1 µM (active).

`Cc1c(C)c(NCC(=O)N(C)C2CCN(Cc3ccc(C(N)=O)cc3)CC2)c(C)c(C)c1N`: the Potency entry in test [1], in test [4] and in test [5] was “inactive” throughout. Besides, the Potency is 21.3 µM (active) in test [2] and 7.56 µM (active) in test [3].

Regarding `CC1(C)Oc2ncnc(N)c2N=C1c1ccc(C2CCC(CC(=O)O)CC2)cc1` (stereo not given), the Potency entry in test [1], in test [2], in test [3], in test [4] and in test [5] was “inactive” each time.

For `O=C(Nc1ccccc1)Nc1ccc(-c2ccc(C(=O)C3CCCC3C(=O)O)cc2)cc1` (stereo not given), the Potency result in test [1], in test [2], in test [4] and in test [5] was “inactive” throughout. Moreover, the Potency in test [3] is 16.9 µM (active).

As for `Cc1cc(-c2nncc3c(C(C)(C)C)c(OCc4ncnn4C)nn23)no1`, the Potency entry in test [1], in test [2], in test [4] and in test [5] was “inactive” throughout. Moreover, the Potency in test [3] was 3.01 µM (active).

With `COc1cc2nc(=NC(=O)c3cccnc3)n3c(c2cc1OC)NCC3`, the Potency result in test [1], in test [2] and in test [3] was “inactive” in each case. For the same compound, the Potency was 4.59 µM (active) in test [4] and 5.15 µM (active) in test [5].

Take `CNC(C)C(=O)NC(C(=O)N1CCCC1C(=O)Nc1cccc2ncccc12)C(C)C` (stereo not given): the Potency entry in test [1], in test [2], in test [3], in test [4] and in test [5] was “inactive” each time.

As to `Nc1nc(COC(=O)c2ccc([N+](=O)[O-])cc2)nc(Nc2ccccc2)n1`, the Potency result in test [1], in test [2], in test [4] and in test [5] was “inactive” in each case. In test [3], the Potency is 21.3 µM (active).

For the compound `COc1ccc(CC(=O)NCc2ccccc2-c2ccccc2C(=O)NCCc2cccnc2)cc1`, the Potency entry in test [1], in test [4] and in test [5] was “inactive” each time. Moreover, the Potency was 10.7 µM (active) in test [2] and 2.68 µM (active) in test [3].

On to `CN(C)c1ccc(C2O[C@@H](c3ccccc3)C[C@H](c3ccccc3)O2)cc1` (stereo not given in full), for which the Potency entry in test [1], in test [2], in test [4] and in test [5] was “inactive” in each case. The Potency in test [3] is 15.1 µM (active).

For `Cc1cc(CNC(=O)c2cc(C(=O)NCc3ccc(F)c(C)c3)ncn2)ccc1F`, the Potency result in test [1], in test [2], in test [3], in test [4] and in test [5] was “inactive” in each case.

As for `O=C(O)[C@H](Cc1ccccc1)Oc1ccc(-c2ccccc2)cc1`, the Potency entry in test [1], in test [2], in test [4] and in test [5] was “inactive” each time. Besides, the Potency in test [3] was 9.52 µM (active).

Consider `COc1cccc(OC)c1-c1nc(C(=O)N[C@@H](CC(C)C)C(=O)O)cn1-c1ccnc2cc(Cl)ccc12`, for which the Potency result in test [1], in test [2], in test [3], in test [4] and in test [5] was “inactive” throughout.

`CCOc1ncc(S(=O)(=O)N2CCN(CC)CC2)cc1-c1nc2c(CC)n(CCOC)nc2c(=O)[nH]1`: the Potency result in test [1], in test [2], in test [4] and in test [5] was “inactive” throughout. Moreover, in test [3], the Potency was 10.7 µM (active).

For `O=C(O)[C@H]1Cc2ccccc2CN1`, the activity change, negative = inhibition in test [1] was 5.95% [at 12.4 µM]; in test [2] it was 4.56% [at 11.5 µM]; in test [3], 2.02% [at 11.5 µM]. In addition, the outcome in test [4] and in test [5] was “inactive [at 4.96 µM]” each time.
